Experimental data taken from PubChem BioAssay AID1159580 (chemical genetic matrix, 2015).
Hit rate of the full screen: of about 5,500 compounds, about 2,000 (36%) were called active. About 18% were inconclusive and are not listed. No stated cut-off is given here; in the data, active means normalized growth mostly below about 0.91 (no sharp cut-off); inconclusive means no clear call, values can overlap the other calls; inactive means mostly above about 0.92. The list shows a part of the results.

Assay: chemical genetic growth profiling, strain panel (AID 1159580);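 further: tested at 20 µM; growth read once vehicle control cultures reached saturation at 30 °C; 1 = growth at the plate median or of vehicle wells; lower values mean less growth of the strain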
Conditions: growth OD

Measured: normalized growth

CO[C@H]1C[C@H](O[C@H]2[C@H](C)[C@@H](OC3O[C@H](C)C[C@H](N(C)C)[C@H]3OC(C)=O)[C@@H](C)C[C@]3(CO3)C(=O)[C@H](C)[C@@H](OC(C)=O)[C@@H](C)[C@@H](C)OC(=O)[C@@H]2C)O[C@@H](C)[C@@H]1OC(C)=O (some centres undefined)
inactive: S. cerevisiae deletion strains, locus YKL009W, strain mrt4, active compounds read low 0.977 | S. cerevisiae deletion strains, locus YKL068W, active compounds read low 0.995 | S. cerevisiae deletion strains, locus YKL085W, strain MDH1 (second series), active compounds read low 0.989 | S. cerevisiae deletion strains, locus YKL085W, strain MDH1, active compounds read low 0.989 | S. cerevisiae deletion strains, locus YKL160W, strain elf1, active compounds read low 0.984 | S. cerevisiae deletion strains, locus YKL190W, strain CNB1, active compounds read low 1 | S. cerevisiae deletion strains, locus YKR001C, strain vps1, active compounds read low 0.982 | S. cerevisiae deletion strains, locus YKR026C, strain gcn3, active compounds read low 0.982 | S. cerevisiae deletion strains, locus YKR091W, strain srl3, active compounds read low 0.997 | S. cerevisiae deletion strains, locus YLL001W, strain dnm1, active compounds read low 1.01 | S. cerevisiae deletion strains, locus YLL026W, active compounds read low 1 | S. cerevisiae deletion strains, locus YLL041C, strain sdh2, active compounds read low 1 | S. cerevisiae deletion strains, locus YLR027C, strain aat2, active compounds read low 0.984 | S. cerevisiae deletion strains, locus YLR039C, strain RIC1, active compounds read low 1.02 | S. cerevisiae deletion strains, locus YLR058C, strain SHM2, active compounds read low 1.01 | S. cerevisiae deletion strains, locus YLR102C, strain apc9, active compounds read low 0.989 | S. cerevisiae deletion strains, locus YLR113W, strain HOG1, active compounds read low 0.978 | S. cerevisiae deletion strains, locus YLR221C, strain rsa3, active compounds read low 0.99 | S. cerevisiae deletion strains, locus YLR258W, strain gsy2, active compounds read low 0.997 | S. cerevisiae deletion strains, locus YLR262C, strain YPT6 (second series), active compounds read low 0.983 | S. cerevisiae deletion strains, locus YLR262C, strain YPT6, active compounds read low 1.02 | S. cerevisiae deletion strains, locus YLR268W, strain sec22, active compounds read low 0.987 | S. cerevisiae deletion strains, locus YLR320W, strain mms22, active compounds read low 0.993 | S. cerevisiae deletion strains, locus YLR330W, strain CHS5, active compounds read low 1 | S. cerevisiae deletion strains, locus YLR342W, strain FKS1 (second series), active compounds read low 0.983 | S. cerevisiae deletion strains, locus YLR342W, strain FKS1, active compounds read low 0.982 | S. cerevisiae deletion strains, locus YLR357W, strain rsc2, active compounds read low 0.997 | S. cerevisiae deletion strains, locus YLR370C, strain arc18, active compounds read low 0.993 | S. cerevisiae deletion strains, locus YLR371W, strain rom2, active compounds read low 0.983 | S. cerevisiae deletion strains, locus YLR384C, strain iki3, active compounds read low 0.995 | S. cerevisiae deletion strains, locus YLR418C, strain cdc73, active compounds read low 0.961 | S. cerevisiae deletion strains, locus YML016C, strain PPZ1, active compounds read low 1.01 | S. cerevisiae deletion strains, locus YML032C, strain rad52, active compounds read low 0.991 | S. cerevisiae deletion strains, locus YML120C, strain ndi1, active compounds read low 0.989 | S. cerevisiae deletion strains, locus YML124C, strain tub3, active compounds read low 0.985 | S. cerevisiae deletion strains, locus YMR058W, strain fet3, active compounds read low 1 | S. cerevisiae deletion strains, locus YMR078C, strain ctf18, active compounds read low 1 | S. cerevisiae deletion strains, locus YMR125W, strain sto1, active compounds read low 0.975 | S. cerevisiae deletion strains, locus YMR129W, active compounds read low 0.998 | S. cerevisiae deletion strains, locus YMR205C, strain PFK2, active compounds read low 1.01 | S. cerevisiae deletion strains, locus YMR223W, strain ubp8, active compounds read low 0.992 | S. cerevisiae deletion strains, locus YMR231W, strain pep5, active compounds read low 0.997 | S. cerevisiae deletion strains, locus YMR263W, strain SAP30, active compounds read low 1 | S. cerevisiae deletion strains, locus YMR307W, strain GAS1, active compounds read low 0.962 | S. cerevisiae deletion strains, locus YNL067W, strain RPL9B, active compounds read low 1.01 | S. cerevisiae deletion strains, locus YNL071W, strain lat1, active compounds read low 0.975 | S. cerevisiae deletion strains, locus YNL183C, strain NPR1, active compounds read low 0.932 | S. cerevisiae deletion strains, locus YNL209W, strain ssb2, active compounds read low 0.99 | S. cerevisiae deletion strains, locus YNL233W, strain BNI4, active compounds read low 1.02 | S. cerevisiae deletion strains, locus YNL248C, strain rpa49, active compounds read low 1.01 | S. cerevisiae deletion strains, locus YNL250W, strain rad50, active compounds read low 1.01 | S. cerevisiae deletion strains, locus YNL271C, strain bni1, active compounds read low 0.985 | S. cerevisiae deletion strains, locus YNL298W, strain CLA4, active compounds read low 0.969 | S. cerevisiae deletion strains, locus YNL307C, strain MCK1, active compounds read low 0.987 | S. cerevisiae deletion strains, locus YNL322C, strain KRE1 (second series), active compounds read low 0.992 | S. cerevisiae deletion strains, locus YNL322C, strain KRE1, active compounds read low 1 | S. cerevisiae deletion strains, locus YNR049C, strain mso1, active compounds read low 1 | S. cerevisiae deletion strains, locus YNR052C, strain pop2, active compounds read low 0.998 | S. cerevisiae deletion strains, locus YOL006C, strain TOP1, active compounds read low 1 | S. cerevisiae deletion strains, locus YOL012C, strain htz1 0.913 | S. cerevisiae deletion strains, locus YOL147C, strain pex11, active compounds read low 0.992 | S. cerevisiae deletion strains, locus YOR001W, strain rrp6, active compounds read low 1 | S. cerevisiae deletion strains, locus YOR061W, strain CKA2, active compounds read low 1.01 | S. cerevisiae deletion strains, locus YOR069W, strain VPS5, active compounds read low 1.01 | S. cerevisiae deletion strains, locus YOR070C, strain gyp1, active compounds read low 1.01 | S. cerevisiae deletion strains, locus YOR080W, strain dia2, active compounds read low 1 | S. cerevisiae deletion strains, locus YOR083W, strain WHI5, active compounds read low 0.988 | S. cerevisiae deletion strains, locus YOR106W, strain vam3, active compounds read low 1 | S. cerevisiae deletion strains, locus YOR136W, strain idh2, active compounds read low 0.988 | S. cerevisiae deletion strains, locus YOR144C, strain elg1, active compounds read low 0.985 | S. cerevisiae deletion strains, locus YOR184W, strain ser1, active compounds read low 0.982 | S. cerevisiae deletion strains, locus YOR231W, strain MKK1, active compounds read low 0.955 | S. cerevisiae deletion strains, locus YOR265W, strain rbl2, active compounds read low 0.997 | S. cerevisiae deletion strains, locus YOR270C, strain vph1, active compounds read low 1.02 | S. cerevisiae deletion strains, locus YOR290C, strain snf2, active compounds read low 0.996 | S. cerevisiae deletion strains, locus YOR316C, strain cot1, active compounds read low 0.993 | S. cerevisiae deletion strains, locus YPL051W, strain arl3, active compounds read low 0.992 | S. cerevisiae deletion strains, locus YPL055C, strain LGE1, active compounds read low 1.02 | S. cerevisiae deletion strains, locus YPL078C, strain atp4, active compounds read low 1.01 | S. cerevisiae deletion strains, locus YPL106C, strain sse1, active compounds read low 0.996 | S. cerevisiae deletion strains, locus YPL240C, strain hsp82, active compounds read low 1 | S. cerevisiae deletion strains, locus YPL241C, strain CIN2, active compounds read low 1 | S. cerevisiae deletion strains, locus YPL256C, strain CLN2, active compounds read low 0.959 | S. cerevisiae deletion strains, locus YPR119W, strain clb2, active compounds read low 0.986 | S. cerevisiae deletion strains, locus YPR141C, strain kar3, active compounds read low 0.984 | S. cerevisiae deletion strains, locus YPR163C, strain tif3, active compounds read low 0.99 | S. cerevisiae deletion strains, locus YPR167C, strain met16, active compounds read low 0.979 | S. cerevisiae deletion strains, strain wtn01, active compounds read low 0.975 | S. cerevisiae strains, strain wild type, active compounds read low 1
